Source: ChEMBL document CHEMBL3988442, “University of Dundee, Small-Polar-MMV Screening Library” (2021)
Among all 48,000 compounds or so, about 13,000 (27%) showed an effect of 50% or more. The list shows a part of the results.

test system: Wolbachia pipientis; test: Anti-Wolbachia Cell-Based Screen; assay type: functional; design: scale not given: in the data most compounds retested in dose-response had high values; settings: 5 µM

Q: With `Cc1nc(C2CCCN(C(=O)c3cccc(S(C)(=O)=O)c3)C2)no1` (configuration not stated) as the molecule, how does the “Percent Effect” value read?
A: The value was 8.734%.

Q: With `CCc1noc(C(C)N2CCN(Cc3noc(C)n3)CC2)n1` (configuration not stated) as the molecule, how does the “Percent Effect” value read?
A: Its value is -22.55%.

Q: For `CN(C)CCN1C[C@@H]2CN(c3ccccc3)C[C@@H]2C1=O.O=C(O)C(F)(F)F`, which “Percent Effect” value is on record?
A: Its value is 89.24%.

Q: For `Cc1cnc(C(C)(C)NC(=O)NCc2ccon2)s1`, which “Percent Effect” value is on record?
A: Its value is -28.31%.

Q: With `C=C(C)CN1CCC(NC(=O)NCCc2ccccc2OC)CC1` as the molecule, how does the “Percent Effect” value read?
A: The value was 1.808%.

Q: How did the “Percent Effect” value turn out when `Cc1nn(C)c(NC(=O)C2SCCc3ccccc32)c1C` (configuration not stated) was run?
A: The value was -51.32%.

Q: How did the “Percent Effect” value turn out when `CC(C)Oc1ccccc1NC(=O)N1CCC(n2cncn2)CC1` was run?
A: The value was 90.39%.

Q: With `CC(C)c1cc(C(=O)O)nc2[nH]c(=O)[nH]c(=O)c12` as the molecule, how does the “Percent Effect” value read?
A: Its value is 113.5%.

Q: For `COc1cccc(CN(C)C(=O)CN2CCN(c3nccs3)CC2)c1`, which “Percent Effect” value is on record?
A: Its value is 7.332%.

Q: For `CC1(C)CC(C(=O)N2CCC3(CCC(=O)N(C4CC4)C3)CC2)CCO1` (configuration not stated), which “Percent Effect” value is on record?
A: The value was -18.18%.

Q: Which “Percent Effect” value does the source give for `Cc1cccc(CN2C[C@@H]3CN(C(=O)c4conc4C)C[C@@H]3C2=O)c1` here?
A: Its value is 2.313%.

Q: `CC(=O)N1CCC(Oc2ccc(Cl)cn2)CC1` was tested. Which “Percent Effect” value did it give?
A: The value was -4.055%.

Q: How did the “Percent Effect” value turn out when `COc1cccc(CN(C)C(C)c2ccco2)c1OCCn1ccnc1` (configuration not stated) was run?
A: Its value is -0.9941%.

Q: For `CN1CC2(CCCN(c3cnccn3)C2)OC1=O` (configuration not stated), which “Percent Effect” value is on record?
A: Its value is 1.527%.

Q: Which “Percent Effect” value does the source give for `Cc1occc1C(=O)N1CCc2ncnc(-c3cnn(C)c3)c2CC1` here?
A: Its value is 2.959%.

Q: `Cc1ccc(F)c(N2CCCC(NS(=O)(=O)CCCF)C2=O)c1` (configuration not stated) was tested. Which “Percent Effect” value did it give?
A: The value was -1.757%.

Q: `O=C(NCCNc1cc(N2CCCC2)ncn1)c1cnccn1` was tested. Which “Percent Effect” value did it give?
A: The value was 10.51%.

Q: Which “Percent Effect” value does the source give for `COCCn1c2c(ccc1=O)CCN(C(=O)CC1CC1)CC2` here?
A: The value was 117%.

Q: `O=C(CCCc1cn[nH]c1)N1C[C@@H](CN2CCCCCC2)[C@@H](CO)C1` was tested. Which “Percent Effect” value did it give?
A: Its value is 0.3132%.

Q: For `N#Cc1ccnc(N2CCN(CC(O)c3ccccc3)CC2)c1` (configuration not stated), which “Percent Effect” value is on record?
A: Its value is -34.32%.

Q: How did the “Percent Effect” value turn out when `CN(CC1CCCCO1)c1nc(-c2cccnc2)nc2c1CCNC2` (configuration not stated) was run?
A: The value was -24.82%.

Q: Which “Percent Effect” value does the source give for `Cc1noc([C@]23COC[C@H]2CN(S(=O)(=O)N(C)C)C3)n1` here?
A: Its value is -12.17%.

Q: How did the “Percent Effect” value turn out when `COc1cc(F)ccc1NC(=O)NC(C)C(=O)NC(C)(C)C` (configuration not stated) was run?
A: The value was -5.015%.

Q: Which “Percent Effect” value does the source give for `NC(=O)C1CCN(C(=O)c2cc(S(=O)(=O)N3CCCC3)cs2)CC1` here?
A: The value was 4.91%.

Q: How did the “Percent Effect” value turn out when `Cc1nc(CN2CCC(C(=O)O)(n3ccc(-c4ccco4)n3)CC2)co1` was run?
A: Its value is 4.507%.

Q: `Cl.O=C1NCCCCC1NCc1csc(-c2ccccn2)n1` (configuration not stated) was tested. Which “Percent Effect” value did it give?
A: The value was -2.48%.

Q: How did the “Percent Effect” value turn out when `CCN(Cc1csc(CS(C)(=O)=O)n1)c1cccc(F)c1` was run?
A: The value was 0.8671%.

Q: For `CN(C)c1ccccc1C(=O)N1CCCC(c2cccc(C(=O)O)c2)C1` (configuration not stated), which “Percent Effect” value is on record?
A: The value was 94.85%.

Q: How did the “Percent Effect” value turn out when `O=C(c1cc(C2CC2)on1)N1CC[C@]2(C[C@H](Oc3cccnc3)CO2)C1` was run?
A: The value was -8.078%.

Q: For `COCCCN1CC2(CCCN(c3ncnc4[nH]ccc34)C2)CCC1=O` (configuration not stated), which “Percent Effect” value is on record?
A: The value was 0.6665%.

Q: `Cc1ccc(-n2ccnc2)c(C(=O)NCCCN(C)C)c1` was tested. Which “Percent Effect” value did it give?
A: The value was -3.641%.

Q: `O=C(NCCOc1ncc(Cl)cc1Cl)c1ccncc1F` was tested. Which “Percent Effect” value did it give?
A: The value was -4.331%.

Q: For `NC(=O)C1CCN(C(=O)NCc2ccc3c(c2)OCCO3)CC1`, which “Percent Effect” value is on record?
A: The value was 2.129%.

Q: How did the “Percent Effect” value turn out when `COCC1CN(c2ncc(F)cn2)Cc2cnn(C)c21.O=C(O)C(F)(F)F.O=C(O)C(F)(F)F` (configuration not stated) was run?
A: The value was 94.8%.

Q: Which “Percent Effect” value does the source give for `O=C(NCC1(O)CCSC1)c1ccn(-c2ccccc2F)n1` (configuration not stated) here?
A: The value was -10.8%.

Q: How did the “Percent Effect” value turn out when `Br.Cc1ccc(OCCCSC2=NCCN2)cc1` was run?
A: Its value is 5.255%.

Q: Which “Percent Effect” value does the source give for `Cc1c(NCCOCC(F)(F)F)cccc1C(=O)N1CCCC1` here?
A: The value was 1.47%.

Q: For `CN(c1ncc(C(=O)NCc2ccccc2)c(N)n1)C1CCCCC1`, which “Percent Effect” value is on record?
A: The value was 2.294%.

Q: `CC(C)(CCS(C)(=O)=O)CNc1ccc2ccc(F)cc2n1` was tested. Which “Percent Effect” value did it give?
A: Its value is 0.04358%.

Q: How did the “Percent Effect” value turn out when `Cc1nc(CCC(=O)N2Cc3cnc(-c4ccccc4)nc3C2)n[nH]1` was run?
A: The value was -6.082%.

Q: With `O=C(NCC(F)(F)F)C1CCCN(Cc2ccno2)C1` (configuration not stated) as the molecule, how does the “Percent Effect” value read?
A: Its value is -13.93%.

Q: How did the “Percent Effect” value turn out when `CCS(=O)(=O)N1CCCC2(COCCN(c3nncs3)C2)C1` (configuration not stated) was run?
A: The value was -5.345%.

Q: Which “Percent Effect” value does the source give for `CN(C1CCCCC1)S(=O)(=O)N1CCN(Cc2ccco2)CC1` here?
A: The value was 20.54%.

Q: How did the “Percent Effect” value turn out when `CCc1ccc2c(C3CN(CC4CCC4)C3)ncn2c1.O=C(O)C(F)(F)F` was run?
A: The value was 1.201%.

Q: For `Fc1ccc(NCc2ccncc2)c(OC(F)F)c1`, which “Percent Effect” value is on record?
A: The value was -6.491%.

Q: With `CCN(Cc1ccoc1)C(=O)c1cc(C)c(C)c(S(N)(=O)=O)c1` as the molecule, how does the “Percent Effect” value read?
A: Its value is -19.87%.

Q: How did the “Percent Effect” value turn out when `Cn1cncc1-c1nnc([C@H]2CCN(C3CCOCC3)C2)o1` was run?
A: The value was -2.913%.

Q: How did the “Percent Effect” value turn out when `Cc1cccc(C(=O)NCC(O)c2ccc(F)cc2F)c1` (configuration not stated) was run?
A: Its value is 14.48%.

Q: With `CCC1(CO)CCN(C(=O)c2cc(COc3ccccc3F)[nH]n2)CC1` as the molecule, how does the “Percent Effect” value read?
A: The value was 118.9%.

Q: `CC(=O)c1cn(CC(=O)NC(C(=O)O)C(C)C)c2ccccc12` (configuration not stated) was tested. Which “Percent Effect” value did it give?
A: The value was -3.053%.

Q: For `Cn1ccnc1SCCNC1CCN(c2nc3ccccc3s2)CC1`, which “Percent Effect” value is on record?
A: Its value is 0.5729%.

Q: `Cc1cccnc1C(Cc1ccsc1)NC(=O)Cn1cccnc1=O` (configuration not stated) was tested. Which “Percent Effect” value did it give?
A: The value was 151.6%.

Q: `O=C(Cc1ccc2c(c1)CCC2)NCCNc1ncccn1` was tested. Which “Percent Effect” value did it give?
A: Its value is 11.75%.

Q: With `O=C1CN(C(=O)c2cc(-c3ccco3)nc3c(Cl)cccc23)CCN1` as the molecule, how does the “Percent Effect” value read?
A: The value was -11.35%.

Q: For `CCS(=O)(=O)N1CCN(c2cc(-n3cnc(C)c3C)nc(C)n2)CC1`, which “Percent Effect” value is on record?
A: The value was 9.656%.

Q: For `Cc1ccc(NC(=O)N(CCO)CCO)c(OCc2ccccc2)c1`, which “Percent Effect” value is on record?
A: The value was -35.37%.

Q: For `CC(C)n1ccnc1CN1CCCN(C(=O)c2cccnc2O)CC1`, which “Percent Effect” value is on record?
A: The value was 3.954%.

Q: How did the “Percent Effect” value turn out when `CCc1nc(C2CCCN(C(=O)c3c(C)noc3C)C2)no1` (configuration not stated) was run?
A: The value was 106.3%.

Q: Which “Percent Effect” value does the source give for `COCCN1CCc2ncnc(NC3CC3)c2CC1` here?
A: Its value is 94.73%.

Q: How did the “Percent Effect” value turn out when `Cc1ccc(N2CCCN(C(=O)c3c(C)oc(C)c3C)CC2)nn1` was run?
A: Its value is 8.16%.

Q: `CC(C)NCc1cccnc1N1CCN(c2ccccn2)CC1` was tested. Which “Percent Effect” value did it give?
A: Its value is -3.713%.

Q: For `CCC(C)S(=O)(=O)N1CCc2nc(C3CCNCC3)ncc2C1.Cl` (configuration not stated), which “Percent Effect” value is on record?
A: The value was 105.9%.

Q: Which “Percent Effect” value does the source give for `CC(C)(C)Nc1c(C2CCN(C(=O)C(C)(C)C)CC2)nc2ccccn12` here?
A: The value was 124.8%.

Q: For `Clc1ccc(CN2CCOC[C@H](Oc3cccnc3)C2)cc1`, which “Percent Effect” value is on record?
A: Its value is -8.51%.

Q: Which “Percent Effect” value does the source give for `CCc1nc(CN2CCCC(NCc3nc(C)c(C)o3)C2)no1` (configuration not stated) here?
A: The value was 135.7%.

Q: How did the “Percent Effect” value turn out when `CN(C)C(=O)c1c[nH]nc1-c1ccc(CNC(=O)c2cnccn2)cc1` was run?
A: Its value is 109.4%.

Q: With `O=C(C1COCCO1)N1CCN(Cc2ccc3c(c2)CCO3)CC1` (configuration not stated) as the molecule, how does the “Percent Effect” value read?
A: The value was 2.717%.
